From PubChem
Rtt109 HAT inh: blocks Candida albicans Rtt109/Vps75 acetyltransferase activity; inhibition, % at 34.9 µM; actives 0.16% (n = 330,000); AID 540336; purified Rtt109/Vps75, ThioGlo CoA-SH fluorescence, 4 h;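 active = inhibition of at least 50% in every replicate; inconclusive = best replicate reaches 50% inhibition but some replicates fall short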
Target sequence (Q5AAJ8 whole entry, looked up): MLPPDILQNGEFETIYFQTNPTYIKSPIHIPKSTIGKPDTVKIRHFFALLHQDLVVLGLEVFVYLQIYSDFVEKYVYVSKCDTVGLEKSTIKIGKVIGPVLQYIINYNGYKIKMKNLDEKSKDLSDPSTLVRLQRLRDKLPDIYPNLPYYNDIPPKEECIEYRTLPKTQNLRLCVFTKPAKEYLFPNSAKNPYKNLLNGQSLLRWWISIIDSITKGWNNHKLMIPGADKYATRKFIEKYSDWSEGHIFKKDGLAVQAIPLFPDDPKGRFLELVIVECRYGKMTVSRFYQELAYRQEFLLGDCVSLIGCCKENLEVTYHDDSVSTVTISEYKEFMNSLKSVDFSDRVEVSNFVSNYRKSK
PHOSPHO1 inh: inhibitors of human PHOSPHO1 phosphatase; Q8TCT1; recombinant PHOSPHO1, absorbance phosphatase assay; inhibition, % at 13.3 µM; actives 1.1% (n = 290,000); AID 1565; in the data active = inhibition above about 60%
Target sequence (Q8TCT1 whole entry, looked up): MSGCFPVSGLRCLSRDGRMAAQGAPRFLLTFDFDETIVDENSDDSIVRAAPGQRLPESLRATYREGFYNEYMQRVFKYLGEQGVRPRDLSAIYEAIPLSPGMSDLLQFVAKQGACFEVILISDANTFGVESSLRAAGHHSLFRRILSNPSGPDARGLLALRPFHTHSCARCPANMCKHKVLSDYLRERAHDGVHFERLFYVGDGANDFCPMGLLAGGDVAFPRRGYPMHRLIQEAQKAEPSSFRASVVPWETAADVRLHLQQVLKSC
Platelet DG rel: platelet dense granule release activity; human platelet-rich plasma, SFLLRN dense granule ATP release, luminescence; inhibition, %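 (compounds screened at 7.5 µM in platelet-rich plasma)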; actives 0.22% (n = 300,000);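 active = mean replicate score, as percent of positive control, at or above 50; inconclusive = mean below 50 but at least one replicate at or above 50; inactive = mean and every replicate below 50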
TPT1 inh: blocks Candida albicans tRNA 2'-phosphotransferase; inhibition, % at 5 µM; actives 0.81% (n = 300,000); AID 1962; recombinant caTPT1, FP RNA substrate dephosphorylation;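 active = inhibition above the mean of all tested compounds plus 3 SD, set per screening campaign, cut at about 24% in these data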
SKKanGAS inh: SKKanGAS growth inhibition; inhibition, % at 7.5 µM; S. pyogenes SKKanGAS, kanamycin growth, BacTiter-Glo, 6 h; actives 1.3% (n = 300,000); AID 1662;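 active = mean replicate score, as percent of positive control median, at least 50; inconclusive = mean below 50 but one replicate at or above 50; inactive = mean and every replicate below 50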;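 note: strain carries kanamycin resistance gene driven by streptokinase promoter and grows in 40 µg/ml kanamycin; loss of luminescence reflects streptokinase promoter inhibition or plain growth inhibition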
WT yeast gro inh: growth inhibition of WT yeast, mitochondrial fusion screen | mitochondrial fusion phenotypic screen, WT strain | inhibition, % at 10 µM | actives 2.1% (n = 190,000) | AID 1362; in the data active = inhibition above about 58%; tested in S. cerevisiae
TPT1 inh confirm: TPT1 (C. albicans) inhibition, confirmation; shares compounds with TPT1 inh; recombinant caTPT1, fluorescence polarization, RNase T1 coupled; inhibition, % at 5 µM; actives 74% (n = 2,400); AID 2149;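 active = inhibition above the primary screen limit, the mean inhibition of all tested compounds plus 3 SD, cut at about 25% in these data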
RNase T1 inh: RNase T1 inhibition in TPT1 counter-screen; AID 2153; actives 83% (n = 2,400); RNase T1 cleavage, fluorescence polarization, 1536-well; inhibition, % at 5 µM; shares compounds with TPT1 inh;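 active = inhibition above the solvent-only control well mean plus 3 SD, limit set per screening run, cut at about 23% in these data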;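 note: inhibitors block cleavage so intact labeled substrate keeps polarization high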
Target sequence (P00651 whole entry, looked up): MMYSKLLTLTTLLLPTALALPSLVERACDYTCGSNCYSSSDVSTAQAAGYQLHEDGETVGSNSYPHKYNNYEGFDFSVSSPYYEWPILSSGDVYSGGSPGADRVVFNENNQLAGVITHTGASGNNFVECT
Of the large screens only hits and unclear results are named; the others gave an inactive call (follow-up assays come after a bar, where shown). Compounds with a hit are over-represented: about 3.9% of the library has one in this group of screens.

Clc1ccc(-c2nnc3sc(-c4ccco4)nn23)c(Cl)c1	none (no result: Rtt109 HAT inh, Platelet DG rel, TPT1 inh, SKKanGAS inh, WT yeast gro inh)
CCSc1nnc(-c2ccncc2)o1	none
CCCNC(=O)/C(C#N)=C1\N=C(NC(=O)c2cccs2)c2ccccc21	none (no result: WT yeast gro inh)
Cc1ccc(-n2nnnc2SCC(=O)N2CCc3ccccc3C2)cc1	none
CCc1ccc(NC(=O)CSc2nnc(CNC(=O)c3cccs3)o2)cc1	none (no result: WT yeast gro inh)
COc1ccc(/C=C2\Oc3cc(OCC(=O)N4CCC[C@H]4C(=O)O)ccc3C2=O)c(OC)c1	TPT1 inh 35.4 (no result: WT yeast gro inh) | TPT1 inh confirm 80.9 | RNase T1 inh 91.5
Cc1cc(=O)[nH]c(N/N=C/c2c(O)n(-c3ccccc3)c(=O)c3ccccc23)n1	TPT1 inh 36 | TPT1 inh confirm 32 | RNase T1 inh 39
COc1ccc(/C=N/Nc2ccc([N+](=O)[O-])cc2)cc1O	TPT1 inh 82 (no result: WT yeast gro inh) | TPT1 inh confirm 98 | RNase T1 inh 106
Cc1nc2ccc(NC(=O)c3cccs3)cc2s1	none (no result: WT yeast gro inh)
CC(=O)Nc1ccc(S(=O)(=O)NCCC(=O)OCC(=O)c2cc(C)ccc2C)cc1	none (no result: PHOSPHO1 inh, Platelet DG rel, TPT1 inh, SKKanGAS inh, WT yeast gro inh)
CCOc1cc(/C=C2\C(=O)N(c3nc(-c4ccc(Br)cc4)cs3)N=C2c2ccccc2)ccc1O	TPT1 inh 41, SKKanGAS inh 73 | TPT1 inh confirm 100 | RNase T1 inh 104
COc1ccc(/C=N\Nc2ccc([N+](=O)[O-])cc2)c(C(=O)O)c1OC	TPT1 inh 38 (no result: WT yeast gro inh) | TPT1 inh confirm 46 | RNase T1 inh 60
Cc1ccc(NC(=O)N/C=C/c2ccco2)cc1C	TPT1 inh 24 | TPT1 inh confirm 61 | RNase T1 inh 73
CCSc1nnc(-c2sc3nnc(-c4ccccc4)c(-c4ccccc4)c3c2N)o1	TPT1 inh 42 | TPT1 inh confirm 42 | RNase T1 inh 51
O=C(/C=C/c1ccc2ccccc2n1)c1cc(Br)ccc1O	TPT1 inh 43 (no result: WT yeast gro inh) | TPT1 inh confirm inactive | RNase T1 inh 23
CCOC(=O)/C(=C/C=C1\Sc2cc(OCC)c(OCC)cc2N1CC)C(C)=O	TPT1 inh active | TPT1 inh confirm 149 | RNase T1 inh 142
COc1nc(N)c(S(=O)(=O)c2ccc(C)cc2)cc1C#N	TPT1 inh 29 | TPT1 inh confirm inactive | RNase T1 inh 29
O=C(CSc1c2c(nc3ccccc13)CCCC2)NCc1ccco1	none
CCOC(=O)c1c(C)nc2c(c1-c1cc(OC)ccc1OC)C(=O)c1ccccc1-2	none
CC(C)(C)C1CCCCC1NC(=O)c1ccncc1 (centres undefined)	none (no result: TPT1 inh, WT yeast gro inh)
C[n+]1ccn(CC(=O)c2cc(C(C)(C)C)c(O)c(C(C)(C)C)c2)c1	none (no result: WT yeast gro inh)
CC(NC(=O)/C(C#N)=C1\N=C(NC(=O)c2ccco2)c2ccccc21)c1ccccc1 (centres undefined)	TPT1 inh 47 (no result: Rtt109 HAT inh, WT yeast gro inh) | TPT1 inh confirm inactive | RNase T1 inh 31
CSCCC(NS(=O)(=O)c1ccccc1)C(=O)OC(C)C(=O)Nc1ccc(Cl)cn1 (centres undefined)	none (no result: PHOSPHO1 inh, Platelet DG rel, TPT1 inh, SKKanGAS inh, WT yeast gro inh)
COc1ccc(CNC(=O)COC(=O)CCCOc2ccc(Cl)cc2Cl)cc1	none
O=C(N/N=C/c1ccccn1)c1ccc(Br)o1	none (no result: Platelet DG rel)
O=c1oc2c(O)c(O)cc3c(=O)oc4c(O)c(O)cc1c4c23	TPT1 inh 81.5 (no result: Platelet DG rel, SKKanGAS inh) | TPT1 inh confirm 91.8 | RNase T1 inh inactive
CCCC(C(=O)O)N1C(=O)/C(=C/c2cccn2C)SC1=S (centres undefined)	TPT1 inh 107 (no result: Platelet DG rel, SKKanGAS inh) | TPT1 inh confirm 121 | RNase T1 inh 127
O=C(Nc1cc(F)cc(F)c1)c1ccc(NCCc2ccccc2)c([N+](=O)[O-])c1	TPT1 inh 67 | TPT1 inh confirm 92 | RNase T1 inh 102
CN(C)c1ccc(/C=C2\CCCc3c2nc2ccccc2c3C(=O)O)cc1	TPT1 inh 25.4 (no result: WT yeast gro inh) | TPT1 inh confirm 28.3 | RNase T1 inh 39.0
Cc1ccc(N2C(=O)CS/C2=C(\C(Cl)=C(Cl)Cl)[N+](=O)[O-])cc1	PHOSPHO1 inh 80, TPT1 inh 93 | TPT1 inh confirm 43 | RNase T1 inh 51
CCOCCC(=O)Nc1nnc(CCc2ccccc2)s1	none (no result: TPT1 inh, WT yeast gro inh)
COc1ccc(Cl)cc1CC=NNC(=O)c1ccncc1	none (no result: PHOSPHO1 inh, Platelet DG rel, TPT1 inh, SKKanGAS inh, WT yeast gro inh)
O=C(c1ccc(CS(=O)Cc2ccccc2Cl)o1)N1CCN(C2CCCCC2)CC1 (centres undefined)	TPT1 inh 117 (no result: WT yeast gro inh) | TPT1 inh confirm inactive | RNase T1 inh inactive
CCN(CC(=O)Nc1c(F)cccc1F)C(=O)c1nc2nc(C)cc(C)n2n1	none (no result: PHOSPHO1 inh, Platelet DG rel, TPT1 inh, SKKanGAS inh, WT yeast gro inh)
O=[N+]([O-])c1ccc(N/N=C\c2ccccc2OCc2ccccc2)cc1	TPT1 inh 85 | TPT1 inh confirm 101 | RNase T1 inh 108
CCOc1ccccc1NC(=O)C1CCCCN1S(=O)(=O)c1ccccc1 (centres undefined)	none (no result: PHOSPHO1 inh, Platelet DG rel, TPT1 inh, SKKanGAS inh, WT yeast gro inh)
COc1cc(NC(=O)CSc2nc(C3CC3)nc3ccccc23)cc(OC)c1	none (no result: WT yeast gro inh)
O=C(N/N=C/c1cn(-c2cccs2)nc1-c1ccccc1)c1ccccc1Br	none
COC(=O)c1ccc(=O)n(Cc2ccco2)c1	none
COc1ccc(/C=N/Nc2ccc([N+](=O)[O-])cc2)cc1Cn1cc([N+](=O)[O-])cn1	TPT1 inh 108 | TPT1 inh confirm 83 | RNase T1 inh 92
Oc1[nH]c(=S)sc1/C=C1\C(c2ccccc2)=Nc2ccccc21	TPT1 inh 138, SKKanGAS inh 76 | TPT1 inh confirm 130 | RNase T1 inh 136
COc1ccccc1CCC(=O)N1CCN(S(=O)(=O)c2cc(C(F)(F)F)ccc2Cl)CC1	none (no result: PHOSPHO1 inh, Platelet DG rel, TPT1 inh, SKKanGAS inh, WT yeast gro inh)
C=CCN1C(=O)/C(=C/c2ccc(OCC(=O)O)cc2)S/C1=N/c1nccs1	none
O=[N+]([O-])c1ccc(N2CCCCC2)s1	TPT1 inh 34.7 (no result: Rtt109 HAT inh) | TPT1 inh confirm 34.3 | RNase T1 inh 45.8
CC1=NN(c2ccccc2)C(=O)C1C=Nc1ccc(N(C)C)cc1 (centres undefined)	TPT1 inh 42 (no result: WT yeast gro inh) | TPT1 inh confirm 67 | RNase T1 inh 77
O=C(N/N=C\c1c(O)ccc2ccccc12)c1cncc(Br)c1	TPT1 inh 136, SKKanGAS inh 106 (no result: WT yeast gro inh) | TPT1 inh confirm 151 | RNase T1 inh 138
NC(=O)C1CCN(C(=O)c2cc(-c3ccc(Cl)s3)nc3ccccc23)CC1	none (no result: PHOSPHO1 inh, Platelet DG rel, TPT1 inh, SKKanGAS inh, WT yeast gro inh)
CCOc1ccccc1NC(=O)C(OC(=O)c1ccc(CC)cc1)c1ccccc1 (centres undefined)	none
Cc1ccc(S(=O)(=O)NCc2ccc(C(=O)N3CCCC3)cc2)cc1	TPT1 inh 33.2 | TPT1 inh confirm inactive | RNase T1 inh inactive
O=C1c2cccc3c(N4CCCCC4)ccc(c23)C(=O)N1c1ccccc1O	TPT1 inh 72 | TPT1 inh confirm 39 | RNase T1 inh 50
CCOC(=O)Nc1ccc2c(c1)N(C(=O)CCN(CC)CC)c1ccccc1S2=O (centres undefined)	none (no result: WT yeast gro inh)
